Source: PubChem BioAssay (Tox21)
Results filed as inconclusive are left out. Where a call stands in place of a potency, no number is given. Calls of active or inactive are those of the source. Calls follow the shape of the dose curve; as a rule, active = well fitted curve in the direction sought with a large enough effect in the repeat runs; inconclusive = weak or mixed curves; inactive = no such curve, though single readings can be large; an effect the other way counts as inactive or inconclusive.

What was measured:
[1] = A CellTox Green Cytotoxicity Assay to monitor cytotoxicity in HepG2 cells - 0 hour (AID 1224882); also: nearly all actives have a fitted effect of over 35% in size
Summary of the method: (§1)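 Using 1536-well format, dye-containing HepG2 suspension was seeded, allowed 5 h at 37 C/5% CO2, dosed by pintool with compounds, positive and negative controls, and imaged for fluorescence across 40 h.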

[2] = A CellTox Green Cytotoxicity Assay to monitor cytotoxicity in HEK293 cells - 8 hour (AID 1224884); also: nearly all actives have a fitted effect of over 35% in size
Summary of the method: (§2)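 Fluorescence intensity, read at 0, 8, 16, 24, 32 and 40 h of compound treatment, reflected dye binding to DNA of dead HEK293 cells; compounds (23 nL, DMSO) were added 5 h after plating cells with reagent.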

[3] = qHTS RealTime-Glo MT Cell Viability Assay in HepG2 cells - 16 hour (AID 1224885); also: nearly all actives have a fitted effect of over 50% in size
Summary of the method: (§3)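 HepG2 cells were seeded at 600 cells/well together with NanoLuc luciferase and a cell-permeant prosubstrate, preincubated 5 h at 37 C/5% CO2, then pin-dosed with compounds in DMSO. Nonlytic luminescence from viable cells was read at each time point.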

[4] = qHTS RealTime-Glo MT Cell Viability Assay in HEK293 cells - 24 hour (AID 1224886); also: nearly all actives have a fitted effect of over 50% in size; also: potency is read from the fitted curve at half-maximal effect
Summary of the method: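 HEK293 cells were seeded at 600 cells/well together with NanoLuc luciferase and cell-permeant prosubstrate, preincubated 5 h at 37 C/5% CO2, then given compound in DMSO by pintool. Luminescence from viable-cell prosubstrate reduction was read repeatedly over 40 h.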

[5] = qHTS RealTime-Glo MT Cell Viability Assay in HEK293 cells - 8 hour (AID 1224887); also: nearly all actives have a fitted effect of over 50% in size; also: potency is read from the fitted curve at half-maximal effect
Summary of the method: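 Viable HEK293 cells reduce a cell-permeant prosubstrate; the product diffuses out and is consumed by NanoLuc in the medium to give light. Compounds went in after a 5 h incubation and plates were read over the treatment course.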

[6] = A CellTox Green Cytotoxicity Assay to monitor cytotoxicity in HEK293 cells - 16 hour (AID 1224888); also: nearly all actives have a fitted effect of over 35% in size
Summary of the method: as §2

[7] = qHTS RealTime-Glo MT Cell Viability Assay in HepG2 cells - 0 hour (AID 1224889); also: nearly all actives have a fitted effect of over 50% in size
Summary of the method: as §3

[8] = A CellTox Green Cytotoxicity Assay to monitor cytotoxicity in HepG2 cells - 8 hour (AID 1224890); also: nearly all actives have a fitted effect of over 45% in size; also: potency is read from the fitted curve at half-maximal effect
Summary of the method: as §1

[9] = A CellTox Green Cytotoxicity Assay to monitor cytotoxicity in HepG2 cells - 32 hour (AID 1224883); also: nearly all actives have a fitted effect of over 50% in size; also: potency is read from the fitted curve at half-maximal effect
Summary of the method: as §1

[10] = qHTS assay to identify small molecule antagonists of the estrogen receptor alpha (ER-alpha) signaling pathway using the BG1 cell line in the presence of 0.1 nM 17-beta-estradiol - cell viability counter screen (AID 1259241); also: nearly all actives have a fitted effect of over 40% in size
Summary of the method: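 The cell line endogenously expresses full-length ER-alpha and carries four EREs driving luciferase. Cells are cultured 5 days hormone-free, treated 22 hr with compounds and 0.1 nM estradiol, then viability is read by fluorescence.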

Row | Structure (SMILES) | Potency [1] | Potency [2] | Potency [3] | Potency [4] | Potency [5] | Potency [6] | Potency [7] | Potency [8] | Potency [9] | Potency [10]
1 | CCC(CC)(CC(=O)Nc1cccc(/C=C/c2nc(C3CCC3)cs2)c1)C(=O)O | inactive | inactive | inactive | inactive | inactive | inactive | inactive | inactive |  | 
2 | CC1(C)CCC[C@]2(C)[C@H]3CCO[C@]3(C)CC[C@@H]12 | inactive |  |  | inactive | inactive |  | inactive |  | inactive | 
3 | CC(CCc1ccccc1)NCC(O)c1ccc(O)c(C(N)=O)c1 (centres undefined) | inactive | inactive | inactive | inactive | inactive | inactive | inactive | inactive |  | 
4 | Cc1ccc(O)c(O)c1 | inactive |  | inactive |  |  |  | inactive | inactive | inactive | 
5 | Cc1c(N)cccc1C(F)(F)F | inactive |  | inactive | inactive |  | inactive | inactive | inactive | inactive | inactive
6 | CCCc1ccc(OCC(=O)N2CCN(C(=O)COc3ccc(CCC)cc3OC)CC2)c(OC)c1 | inactive |  |  | 9.52 µM (active) | 9.52 µM (active) | inactive | inactive | inactive | 23.9 µM (active) | inactive
7 | Nc1cc(Cl)c(O)c(Cl)c1 | inactive |  |  |  | 43.6 µM (active) | inactive | inactive | inactive | inactive | inactive
8 | Oc1cc(Cl)cc(Cl)c1Cl | inactive |  |  |  |  |  | inactive | inactive | inactive | inactive
9 | O[C@@H]([C@H](O)[C@H](O)CBr)[C@H](O)CBr | inactive | inactive | inactive | inactive | inactive | inactive | inactive |  |  | 
10 | CCC(C)n1ncn(-c2ccc(N3CCN(c4ccc(OC[C@H]5CO[C@](Cn6cncn6)(c6ccc(Cl)cc6Cl)O5)cc4)CC3)cc2)c1=O (some centres undefined) | inactive |  |  |  |  | inactive | inactive | inactive | inactive | inactive
11 | CC(C)=CCC1=C(O)c2ccccc2C(=O)C1=O | inactive |  | inactive |  |  | inactive | inactive | inactive | inactive | 
12 | CCN(CC)C(=O)c1cc(S(=O)(=O)Cc2ccccc2)c(N2CCC(c3ccccc3)CC2)cc1N(CC)CCN(C)C | inactive |  |  | 13.6 µM (active) | 17.2 µM (active) |  | inactive | 19.3 µM (active) | 15.3 µM (active) | inactive
13 | CC(=O)OCC=C(C)C | inactive | inactive | inactive | inactive | inactive | inactive | inactive |  |  | inactive
14 | COc1c(C)c2c(c(O)c1C/C=C(\C)CCC(=O)OCCN1CCOCC1)C(=O)OC2 | inactive | inactive | inactive | inactive | inactive | inactive | inactive | inactive |  | inactive
15 | c1ccsc1 | inactive | inactive | inactive | inactive | inactive | inactive | inactive | inactive |  | inactive
16 | CC(=O)Oc1cc2c(s1)CCN(C(C(=O)C1CC1)c1ccccc1F)C2 (centres undefined) | inactive |  | inactive | inactive |  | inactive | inactive | inactive | inactive | inactive
17 | NC(=S)NC(N)=S | inactive | inactive | inactive | inactive | inactive | inactive | inactive | inactive |  | inactive
18 | COCCOc1cc2cc(C(=O)NC3CCN(C(C)C)CC3)n(CC(=O)Nc3ccc(Cl)cn3)c2cn1 | inactive |  | inactive |  |  | inactive | inactive | inactive | inactive | inactive
19 | CCCCOC(=O)CC | inactive | inactive | inactive | inactive | inactive | inactive | inactive | inactive |  | inactive
20 | Cl[Si](Cl)(c1ccccc1)c1ccccc1 | inactive |  |  | inactive |  |  | inactive | inactive | inactive | inactive
21 | O=C1NC(=O)[C@@H]2CC=CC[C@H]12 | inactive | inactive | inactive | inactive | inactive | inactive | inactive | inactive |  | inactive
22 | OC1CCC(C2CCCCC2)CC1 (centres undefined) | inactive | inactive | inactive | inactive | inactive | inactive | inactive | inactive |  | inactive
23 | Cc1cc(=O)oc2cc(O)cc(O)c12 | inactive |  | inactive | inactive | inactive |  | inactive |  | inactive | inactive
24 | Cc1ccc(C(=O)O)cc1 | inactive | inactive | inactive | inactive | inactive | inactive | inactive | inactive |  | inactive
